Screening results deposited in PubChem by National Center for Advancing Translational Sciences (NCATS).
HT1080-NT tox = kills 2HG-producing HT-1080-NT fibrosarcoma cells; HT-1080-NT fibrosarcoma viability, CellTiter-Glo ATP luminescence, 48 h; Potency, µM (top dose mostly 46.1 µM), for inactives: top-dose activity, negative = less viability, hits mostly cytotoxic; actives 1.6% (n = 360,000); AID 686970;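 note: NT is the 2HG producing partner of a matched IDH1 knockdown line; potency is the fitted concentration of half-maximal effect; 0% = DMSO-treated cells and -100% = media-only wells without cells; nearly all actives have a fitted effect of over 55% in size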
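Viability of the 2HG-overproducing fibrosarcoma line after 48 hours of compound exposure at 37 degrees C was determined by luminescence with CellTiter-Glo, and concentration-effect curves were then fitted and categorized.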
IL1B secr inh = inhibitors of inflammasome signaling (IL-1 beta secretion); THP-1 LPS/ATP IL-1B secretion, AlphaLISA, 16 h; stronger effect = lower value; AID 743279; activity change, % at 57.5 µM; actives 4.7% (n = 360,000); in the data active = activity change below about -50%; inconclusive = mostly about -30% to -49%
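Secreted IL-1B measured by AlphaLISA bead assay after 16 h compound exposure of THP-1 cells; compounds (final up to 57.5 uM) added 1 h before LPS (250 ng/mL) and ATP (1.25 mM) stimulation; lower signal means less secretion.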
HT1080 IDH1KD tx = HT-1080 IDH1 knockdown cell toxicity (counter line); Potency, µM (series often up to 46.1 µM), for the others: at the highest dose activity, negative = toxicity, actives largely listed as cytotoxic; HT-1080 IDH1 knockdown viability, ATP luminescence, 48 h; AID 686971; actives 2% (n = 360,000);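 note: potency is the fitted concentration of half-maximal effect; 0% = DMSO wells and -100% = cell-free medium wells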
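Viability of IDH1-knockdown HT-1080 fibrosarcoma cells was assessed by CellTiter-Glo after 48 h at 37 °C with titrated compound; concentration-effect curves were classified by fit quality and response size.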
DT40 TDP1 no CPT = qHTS for Inhibitors of human tyrosyl-DNA phosphodiesterase 1 (TDP1): qHTS in cells in absence of CPT | DT40 Tdp1-/- hTDP1 cells, no CPT, ATP luminescence, 48 h | Potency, µM (series often up to 46.2 µM), for inactives: at the top dose activity change, negative = growth inhibition, hits mostly inhibitors | actives 15% (n = 420,000) | AID 686978, 2013; note: potency is the fitted concentration of half-maximal effect; nearly all actives have a fitted effect of over 55% in size
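Seeded 400 DT40-hTDP1 cells/well (vehicle DMSO, no 20 nM CPT); pinned compounds; ≥48 hr at 37 °C; CellTiter-Glo luminescence as viability measure.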
DT40 TDP1 CPT = growth inhibition of DT40 Tdp1-/-;hTDP1 cells with camptothecin (screen for TDP1 inhibitors) | Potency, µM (titrated, usually from 46.2 µM), for the others: top-dose activity change, negative = growth inhibition, usual class: inhibitors | chicken DT40 Tdp1-/-;hTDP1 cells + 20 nM CPT, ATP luminescence, 48 h | AID 686979 | actives 12% (n = 420,000); note: potency is the fitted concentration of half-maximal effect; nearly all actives have a fitted effect of over 55% in size
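Chicken DT40 Tdp1-/- cells complemented with human TDP1, 400 cells/well, exposed to compounds plus 20 nM camptothecin for at least 48 h at 37 C; viability read as ATP content by CellTiter-Glo luminescence.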
An asterisk follows results filed as active; [ ] = dose if it differs, or a comment. Sampled rows, rich in hits. Any-hit rate of the full collection: about 19%. Unless noted, calls come from the whole dose curve; as a rule, active = well fitted curve in the direction sought with a large enough effect; inconclusive = small, poorly fitted or top-dose-only effect, or another doubt; inactive = no such curve, though single readings can be large; an effect the other way counts as inactive or inconclusive. Unless noted, % is set by controls: 0 for no effect and ±100 for the full control effect.

N=c1sccn1CC(=O)Nc1ccccc1Oc1ccccc1 was read as HT1080-NT tox -7%, IL1B secr inh -29, HT1080 IDH1KD tx -5%, DT40 TDP1 no CPT -10% and DT40 TDP1 CPT -1%.
`COc1cc(NC(=O)c2ccc(-c3nc(COc4ccccc4)c(C)o3)cc2)cc(OC)c1` gave DT40 TDP1 no CPT 10µM* and DT40 TDP1 CPT 9.2µM*.
Screening CCCS(=O)(=O)NC(=O)C1(C)CCCN(C(=O)c2cncc(Br)c2)C1 (configuration not stated) returned HT1080-NT tox inconclusive, IL1B secr inh 11, HT1080 IDH1KD tx 11%, DT40 TDP1 no CPT -6% and DT40 TDP1 CPT inconclusive.
`CCOc1ncccc1C(=O)N1CCN(c2cc(Cl)ccc2C)CC1` gave HT1080-NT tox 1µM*, IL1B secr inh 2, HT1080 IDH1KD tx 1.3µM*, DT40 TDP1 no CPT 0.65µM* and DT40 TDP1 CPT 0.82µM*.
CCCCNC(=O)C1(C)CCCCN1C(=O)c1ccc(F)c(C)c1 (configuration not stated) was read as HT1080-NT tox inconclusive, IL1B secr inh 0, HT1080 IDH1KD tx 28%, DT40 TDP1 no CPT inconclusive and DT40 TDP1 CPT inconclusive.
For Cn1cc(CCC(=O)N2CCCC(C(=O)c3cccc4ccccc34)C2)cn1 (configuration not stated) the results were HT1080-NT tox -7%, IL1B secr inh -9, HT1080 IDH1KD tx 0%, DT40 TDP1 no CPT inconclusive and DT40 TDP1 CPT inconclusive.
Screening CC(C)(C)c1ccc(-c2nc(C#N)c(N3CCC(C(N)=O)CC3)o2)cc1 returned HT1080-NT tox inconclusive, IL1B secr inh -94*, HT1080 IDH1KD tx inconclusive, DT40 TDP1 no CPT inconclusive and DT40 TDP1 CPT 15%.
Screening CCN(CC(=O)NCc1cccs1)C(=O)c1ccc(-c2ccc(F)cc2)o1 returned HT1080-NT tox inconclusive, IL1B secr inh -14, HT1080 IDH1KD tx inconclusive, DT40 TDP1 no CPT inconclusive and DT40 TDP1 CPT inconclusive.
CCSCc1nnc(SCC(=O)Nc2cccc(SC)c2)n1C was read as HT1080-NT tox -16%, IL1B secr inh 12, HT1080 IDH1KD tx inconclusive, DT40 TDP1 no CPT -2% and DT40 TDP1 CPT -14%.
For CC(=O)Nc1sc2c(c1CN1CCN(c3ccc(F)cc3)CC1)CCCC2 the results were HT1080-NT tox -21%, IL1B secr inh -10, HT1080 IDH1KD tx -28%, DT40 TDP1 no CPT 15µM* and DT40 TDP1 CPT inconclusive.
`CCCOc1ncnc2c1[nH]c1ccc(C)cc12` gave HT1080-NT tox inconclusive, IL1B secr inh -14, HT1080 IDH1KD tx inconclusive, DT40 TDP1 no CPT 9.2µM* and DT40 TDP1 CPT inconclusive.
`FC(F)c1nc2nc(Cl)c(Cl)nc2[nH]1` gave HT1080-NT tox -13%, IL1B secr inh 41, HT1080 IDH1KD tx inconclusive, DT40 TDP1 no CPT inconclusive and DT40 TDP1 CPT 16µM*.
`CCN1CCN(C(=O)c2cc(-c3ccco3)nc3ccccc23)CC1` gave HT1080-NT tox -4%[9.24 µM], IL1B secr inh 0, HT1080 IDH1KD tx 0%, DT40 TDP1 no CPT -4% and DT40 TDP1 CPT -6%.
For COc1ccc(C(=O)NCCN=C2NS(=O)(=O)c3ccccc32)cc1 the results were HT1080-NT tox -2%, IL1B secr inh 29, HT1080 IDH1KD tx -8%, DT40 TDP1 no CPT 17% and DT40 TDP1 CPT 4%.
Cc1cc(OCC(=O)Nc2ccncc2)ccc1Br was read as HT1080-NT tox -10%, IL1B secr inh -14, HT1080 IDH1KD tx -3%, DT40 TDP1 no CPT 23µM* and DT40 TDP1 CPT inconclusive.
`Cc1ccc(NC(=O)c2ccc(N3CCOCC3)c([N+](=O)[O-])c2)cc1S(=O)(=O)N1CCOCC1` gave HT1080-NT tox -3%, IL1B secr inh -78*, HT1080 IDH1KD tx -15%, DT40 TDP1 no CPT 7.3µM* and DT40 TDP1 CPT 9.2µM*.
Screening CC(C)(C)/C(O)=C(/C#N)c1nc2ccccc2[nH]1 returned HT1080-NT tox -19%, IL1B secr inh -2, HT1080 IDH1KD tx -18%, DT40 TDP1 no CPT inconclusive and DT40 TDP1 CPT inconclusive.
Screening Cc1ccc(-n2nnnc2SCC(=O)Nc2cccc(NC(=O)c3ccco3)c2)cc1C returned HT1080-NT tox -15%, IL1B secr inh 146, HT1080 IDH1KD tx -26%, DT40 TDP1 no CPT 16µM* and DT40 TDP1 CPT inconclusive.
O=C1N(CN2CCN(Cc3ccccc3)CC2)c2ccccc2C12OCCCO2 was read as HT1080-NT tox 10%, IL1B secr inh -1, HT1080 IDH1KD tx -2%, DT40 TDP1 no CPT -10% and DT40 TDP1 CPT -3%.
CN1CC[C@@]2(CCCN(C(=O)c3cccc(F)c3)C2)C1 was read as DT40 TDP1 no CPT -6% and DT40 TDP1 CPT 5%.
Screening Cc1ccccc1CN(C)C(C)C(=O)Nc1ccccc1F (configuration not stated) returned HT1080-NT tox -5%, IL1B secr inh 0, HT1080 IDH1KD tx -5%, DT40 TDP1 no CPT 26µM* and DT40 TDP1 CPT inconclusive.
CCN1/C(=C/C(C)=C/c2sc3ccccc3[n+]2CC)Sc2ccccc21 was read as HT1080-NT tox 10µM*, IL1B secr inh -97*, HT1080 IDH1KD tx 1.5µM*, DT40 TDP1 no CPT 0.18µM* and DT40 TDP1 CPT 0.18µM*.
O=C(/C=C/c1ccccc1)NC(=O)c1ccccc1O was read as HT1080-NT tox -7%, IL1B secr inh -58*, HT1080 IDH1KD tx 2%, DT40 TDP1 no CPT inconclusive and DT40 TDP1 CPT inconclusive.
Screening COc1cccc(/C=N/NC(=O)c2c(C)nc3ccc(Cl)cn23)c1OC returned HT1080-NT tox -2%, IL1B secr inh 6, HT1080 IDH1KD tx 0%, DT40 TDP1 no CPT inconclusive and DT40 TDP1 CPT 16µM*.
Screening Cn1c(-c2ccc([N+](=O)[O-])cc2)nc2ccccc21 returned HT1080-NT tox 19%, IL1B secr inh -18, HT1080 IDH1KD tx 18%, DT40 TDP1 no CPT -20% and DT40 TDP1 CPT 12%.
`Cc1ccc(N2CCN(C(C(=O)Nc3c(C)cccc3C)c3cccc(F)c3)CC2)cc1` (configuration not stated) gave HT1080-NT tox 24%, IL1B secr inh 0, HT1080 IDH1KD tx 17%, DT40 TDP1 no CPT inconclusive and DT40 TDP1 CPT inconclusive.
For Cc1cccc(NC(=O)C2CCC(CNS(=O)(=O)c3ccc(Br)s3)CC2)c1 (configuration not stated) the results were DT40 TDP1 no CPT 16µM* and DT40 TDP1 CPT 26µM*.
`Cc1cc(C)c2c(N)c(C(=O)Nc3ncc(C)s3)sc2n1` gave HT1080-NT tox inconclusive, IL1B secr inh -19, HT1080 IDH1KD tx inconclusive, DT40 TDP1 no CPT 18µM* and DT40 TDP1 CPT 16µM*.
`CN(C)CCNC(=O)c1cc2sc3ccccc3c2s1` gave HT1080-NT tox 21µM*, IL1B secr inh -71*, HT1080 IDH1KD tx 23µM*, DT40 TDP1 no CPT 23µM* and DT40 TDP1 CPT inconclusive.
